Here are results for 55 molecules from PubChem BioAssay AID720530 (The Scripps Research Institute Molecular Screening Center, 2013).

The whole screen tested about 1,000 compounds, of which about 260 (26%) were called active. The list is a sample of the results. A number with no mark means an inactive call. Cut-off read from the data, not from the text of the source: active = inhibition above about 21%; inactive = the rest.

The target of this test is E3 ubiquitin-protein ligase UHRF1 (Homo sapiens) (UniProt Q96T88). The test is described as follows: blockers of UHRF1 binding to methyl-oligo – biochemical, TR-FRET, human UHRF1, counter-screen for MBD2 inhibitor project (AID 720530).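 Note: UHRF1 SRA domain binding a labeled hemimethylated CpG hairpin DNA; 0% = vehicle only and 100% = reference inhibitor with vehicle.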 The note with it: UHRF1 binding to methylated oligonucleotide, at 4.4 µM, stronger effect = higher value.
Sequence of E3 ubiquitin-protein ligase UHRF1 (Homo sapiens) (Q96T88 whole entry, looked up, the tested form may be a part): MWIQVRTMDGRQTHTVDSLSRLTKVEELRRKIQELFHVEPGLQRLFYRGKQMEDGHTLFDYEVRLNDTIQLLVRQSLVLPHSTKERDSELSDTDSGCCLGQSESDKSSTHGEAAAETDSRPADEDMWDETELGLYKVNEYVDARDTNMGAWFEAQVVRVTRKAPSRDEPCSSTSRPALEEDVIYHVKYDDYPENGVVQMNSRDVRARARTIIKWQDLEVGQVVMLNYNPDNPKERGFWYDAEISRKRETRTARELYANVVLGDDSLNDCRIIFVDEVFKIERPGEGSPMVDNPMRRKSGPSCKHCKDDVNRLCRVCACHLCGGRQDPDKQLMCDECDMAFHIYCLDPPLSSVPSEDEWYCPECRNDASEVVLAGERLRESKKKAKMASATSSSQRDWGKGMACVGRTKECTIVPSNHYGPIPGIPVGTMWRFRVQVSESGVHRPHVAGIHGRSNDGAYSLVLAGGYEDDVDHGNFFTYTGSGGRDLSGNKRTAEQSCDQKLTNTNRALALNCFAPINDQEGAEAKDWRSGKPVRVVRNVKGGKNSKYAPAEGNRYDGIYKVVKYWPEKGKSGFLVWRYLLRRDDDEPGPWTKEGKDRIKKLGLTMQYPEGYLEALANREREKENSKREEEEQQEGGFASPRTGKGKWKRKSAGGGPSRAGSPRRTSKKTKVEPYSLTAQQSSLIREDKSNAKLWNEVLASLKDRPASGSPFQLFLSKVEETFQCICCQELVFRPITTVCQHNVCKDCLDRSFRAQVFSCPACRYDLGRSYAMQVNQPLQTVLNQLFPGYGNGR
For orientation: inhibition means the drop in the measured response relative to a control, in per cent. Consider `COc1ccc2c(c1)c(=Cc1ccc(N(C)C)cc1)c1cc(-c3ccccc3)[n+](C)n12`, for which the inhibition was 83.9% (active).

For `COc1ccc(OCc2cc(C(=O)NCC3(C)COC3)no2)c(Cl)c1`, the inhibition was 2.8%. Consider `CN(C(=O)COC(=O)c1cc(-c2ccco2)nc2ccccc12)C1CCS(=O)(=O)C1` (stereo not given), for which the inhibition was 35.3% (active). As to `COc1nc(N(C)C)nc(N2CC(=O)N(CCNS(=O)(=O)c3ccc(C)cc3)C2=N)n1`, the inhibition was 6.8%. `Brc1ccc(-c2n(-c3ccccn3)c3ccccc3[n+]2-c2ccccn2)cc1`: the inhibition was 22.7% (active).

`COC(=O)c1c(NC(=O)c2ccc(S(=O)(=O)N3CCOCC3)cc2)sc2c1CCN(C(C)C)C2`: the inhibition was 29.1% (active). In the case of `CN(C)CCNC(=O)c1ccc(Cl)c2cc3ccccc3nc12` it was 39.7% (active).

`CO/N=C(/CS(=O)(=O)c1ccc(Br)cc1)c1ccc(OC)cc1`: the inhibition is 5.83%. For the molecule `CCOc1ccc(NC(=O)c2cc(C)nc3ccccc23)cc1`, the inhibition is 3.69%.

As to `CCOC(=O)c1sc(NC(=O)CCN2CCOCC2)c(C(=O)OCC)c1C`, the inhibition is -14.4%. Regarding `COc1ccccc1C(=O)NNC(=O)CCN1C(=O)/C(=C\c2ccccc2)SC1=S`, the inhibition was 7.6%. As for `CCOc1ccc(-n2c(SCC(=O)Nc3ccc(OC)cc3)nc3sc4c(c3c2=O)CCN(C)C4)cc1`, the inhibition was 6.75%. Consider `Cc1ccccc1NC(=O)CN1C(=O)N/C(=C\c2cccn2-c2cccc(C(=O)O)c2)C1=O`, for which the inhibition was 56.5% (active). For `COC(=O)[C@]12C[C@H](CC(=O)NCCC(C)C)C(=O)N(CCc3ccc(OC)c(OC)c3)C1=C[C@H](C(C)(C)C)O[C@@H]2C`, the inhibition is 7.24%. On to `Cc1cccc(CN2CCN(C3CN(Cc4cn(Cc5cc(C)cc(C)c5)nn4)S(=O)(=O)C3)CC2)c1` (stereo not given), for which the inhibition was 9.39%.

`COc1ccc(COC[C@H](CC(C)C)N2CCN(C(=O)c3cccc(C(F)(F)F)c3)CCC2=O)cc1`: the inhibition is 8.9%. For the molecule `Cc1ccc(C)c(NC(=O)c2ccc(OC(=O)c3ccco3)cc2)c1`, the inhibition was 8.96%. In the case of `Cc1ccc(C(=O)Nc2ccc3c(c2)OCO3)cc1S(=O)(=O)N1CCCCC1` it was 4.99%. In the case of `CCOC(=O)c1ccc(-n2c(CCC(=O)O)ccc2-c2ccccc2)cc1` it was 7.24%. Consider `Cc1ccc(Cc2cnc(N)s2)o1`, for which the inhibition was 7.64%. Take `Cc1cccc(NC(=O)C[C@H]2CC[C@H]3[C@@H](COc4ccc(NC(=O)Nc5ccccc5)cc4C(=O)N3C)O2)c1`: the inhibition was 0.48%. In the case of `C=CC1=C(C(=O)O)N2C(=O)[C@@H](NC(=O)/C(=N\OCC(=O)O)c3csc(N)n3)[C@H]2SC1` it was 106% (active); in that of `C=C1c2c(Cl)ccc(O)c2C(O)=C2C(=O)[C@]3(O)C(O)=C(C(N)=O)C(=O)[C@@H](N(C)C)[C@@H]3[C@@H](O)C12` (stereo not given in full), 19.2%. Take `Cc1cc(C)c2nc3nc(C)cc(C)c3c(N)c2c1`: the inhibition was 46.3% (active). `Cc1c(NS(=O)(=O)c2cc(C(=O)NCCc3ccc(F)cc3)cc(Cl)c2Cl)c(=O)n(-c2ccccc2)n1C`: the inhibition was 3.95%. In the case of `CC(C)Oc1ccc(C2NC(=O)NC2=O)cc1` (stereo not given) it was 6.8%; in that of `c1ccc2cc3c(NCCN4CCOCC4)ccnc3cc2c1`, 21.8% (active).

As for `C=CCn1c(=S)[nH]c2scc(-c3ccco3)c2c1=O`, the inhibition was 47.7% (active). As for `C=CCN1C(=O)c2ccc(C(=O)N3CCC(C(=O)OCC)CC3)cc2C1=O`, the inhibition was 4.16%. With `Cc1c(C=O)n(C)n(-c2ccccc2)c1=O`, the inhibition was 0.66%. For `COC(=O)c1ccc(CSc2nncn2N)cc1`, the inhibition was 9.29%.

`CCN(CC)CCOc1ccc2c(c1)C(=NNC(=O)c1ccccn1)c1cc(OCCN(CC)CC)ccc1-2`: the inhibition was 108% (active). For the molecule `CCOc1cc(-c2noc(CCCC(=O)NC3CCCCC3)n2)ccc1OC`, the inhibition is 4.27%. For the molecule `COC(=O)c1ccc2nc(C3CCCCC3)c(Cc3cccc(F)c3)n2c1`, the inhibition is 5.68%. In the case of `COC(=O)c1cn(C)c2ccc(S(=O)(=O)N3CC(C)CC(C)C3)cc2c1=O` (stereo not given), the inhibition is 14.2%. Consider `CCOC(=O)C1C(=O)OC2(CCCC2)C1C(=O)OCC` (stereo not given), for which the inhibition is 1.98%. As for `CC(C)c1nc(CNC(=O)CC2C(=O)NCCN2Cc2cccc(F)c2F)cs1` (stereo not given), the inhibition was 9.89%. In the case of `COc1ccc2[nH]c3c(C)c4cc[n+](C)cc4c(C)c3c2c1` it was 94.4% (active); in that of `CN(C)[C@@H]1C(=O)C(C(N)=O)=C(O)[C@@]2(O)C(=O)C3=C(O)c4c(O)ccc(Cl)c4[C@@H](O)[C@H]3C[C@@H]12`, 12.2%. On to `COc1ccc(CNC(=O)c2c[nH]c3c(OC)cc(OC)cc3c2=O)cc1`, for which the inhibition is 5.78%. Take `COC(=O)c1cccc(NC(=O)c2cccc(N3C(=O)CCC3=O)c2)c1`: the inhibition was 6.97%. In the case of `COc1ccc(-n2cc(-c3ccccc3)c3c(=S)nc[nH]c32)cc1` it was -1.36%; in that of `COC(=O)c1ccc2nc(-c3cccc(Br)c3)c(Cc3ccc(OC)cc3C)n2c1`, 12.2%; in that of `O=c1ccc2c(-c3ccccc3S(=O)(=O)O)c3ccc(O)c(O)c3oc-2c1O`, 73.8% (active).

`CCOC(=O)CCP(=O)(O)C(O)(c1ccccc1)c1ccccc1`: the inhibition is 4.07%. In the case of `CC(=O)c1ccccc1NC(=O)COC(=O)C1COc2ccccc2O1` (stereo not given) it was 2.18%; in that of `CCOc1ccc(N(CC(=O)NCCOc2ccccc2OC)S(=O)(=O)c2ccccc2)cc1`, 11%; in that of `C=CCN(C(=O)[C@@H](CCCC)[C@@H](O)c1ccc(Cl)cc1)c1ccccc1`, 6.35%.

`Cc1ccc(-c2ccnc3nc(Sc4ncc(C(F)(F)F)cc4Cl)nn23)cc1`: the inhibition is 8.79%. Turning to `CCOc1cc(N2CCOCC2)c(OCC)cc1NC(=O)c1cc(C)nc2ccccc12`, the inhibition was 7.08%. Take `CCOc1ccc(S(=O)(=O)N2CCC(c3ccccc3)CC2)cc1C(=O)O`: the inhibition was 0.13%. Regarding `CNC(=O)C[C@H]1C(=O)N(c2ccc(OC)cc2)C[C@@H]1Cc1ccccc1`, the inhibition is 5.54%.

As to `O=C(c1n[nH]c2c1CCC2)N1CCCC(Nc2cccc(F)c2)C1` (stereo not given), the inhibition was 6.16%. In the case of `O=C(CC1CCCCC1)Nc1c2c(nn1-c1ccc(F)cc1)CS(=O)(=O)C2` it was 5.19%; in that of `Nc1ccccc1C(=O)NC1CCCCNC1=O` (stereo not given), 4.32%.
